Values joined by “and” are separate entries in the source; they are usually repeats but may differ in a detail not shown here. Equal entries are not always repeated. Results filed as inconclusive are left out. Active and inactive are the calls of the source. Calls come from the whole dose curve; as a rule, active = well fitted inhibition curve with a large enough effect; inconclusive = small, poorly fitted or top-dose-only effect, or effect the other way; inactive = flat fitted curve, though single readings scatter.
These compounds were tested against Lysosomal acid glucosylceramidase (Homo sapiens) (UniProt P04062) (assay: qHTS Assay for Inhibitors and Activators of N370S glucocerebrosidase as a Potential Chaperone Treatment of Gaucher Disease: Purified Non-mutant Glucocerebrosidase). Conditions: purified wildtype GC, 4MU-beta-glucoside fluorescence, 40 min; series mostly up to 76.9 µM.
Chain of Lysosomal acid glucosylceramidase (Homo sapiens) (P04062 whole entry, looked up): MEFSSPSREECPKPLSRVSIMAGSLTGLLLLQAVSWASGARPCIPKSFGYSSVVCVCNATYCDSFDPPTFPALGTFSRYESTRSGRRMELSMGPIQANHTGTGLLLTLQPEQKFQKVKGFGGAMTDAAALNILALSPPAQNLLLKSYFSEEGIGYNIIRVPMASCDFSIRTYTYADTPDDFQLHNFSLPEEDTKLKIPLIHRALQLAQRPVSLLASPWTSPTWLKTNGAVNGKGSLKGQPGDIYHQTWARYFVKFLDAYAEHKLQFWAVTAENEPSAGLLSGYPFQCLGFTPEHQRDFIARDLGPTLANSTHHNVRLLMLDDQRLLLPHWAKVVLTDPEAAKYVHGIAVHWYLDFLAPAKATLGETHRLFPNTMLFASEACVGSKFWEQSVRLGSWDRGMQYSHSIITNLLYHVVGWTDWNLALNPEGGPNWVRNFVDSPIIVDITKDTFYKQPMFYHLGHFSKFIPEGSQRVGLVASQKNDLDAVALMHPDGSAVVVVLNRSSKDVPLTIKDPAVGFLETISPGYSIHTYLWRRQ
From the text: NIH Chemical Genomics Center [NCGC] NIH Molecular Libraries Probe Production Centers Network [MLPCN] MLPCN Grant: MH086442-01 Assay Submitter (PI): Wei Zheng Glucocerebrosidase (GC) catalyzes the hydrolysis of beta-glucocerebroside to glucose and ceramide in lysosomes. Mutations in the glucocerebrosidase gene result in Gaucher disease, an autosomal recessive lysosomal storage disorder. Many of the mutations encountered in patients with Gaucher disease are missense alterations that may cause misfolding, decreased stability and/or mistrafficking of this lysosomal protein. […] These inhibitors include iminosugar analogs and three non-iminosugar inhibitors identified from a previous HTS of 62,000 compounds with the wild type recombinant enzyme. However, the enhancement of enzyme activity by the chaperone action of an enzyme inhibitor must be balanced against the direct inhibition of the enzyme. An enzyme activator could also function as a chaperone by binding to the enzyme and helping to correct its misfolding and mistrafficking. While activators for GC have not yet been identified, they may have better therapeutic potential than inhibitors. Therefore the discovery and development of chemical activators may provide a new strategy for the chaperone therapy. We have optimized a new assay using N370S mutant GC derived from the spleen of a Gaucher patient. […] In addition, the MLPCN compound library has expanded, which increases the chance of finding new and better probes. This assay characterizes compound activity using purified wildtype enzyme instead of mutant enzyme from tissue homogenate. Compound activity differences may be due to the absence of endogenous cofactors found in tissue homogenate as well as inherent differences in enzyme stability and catalytic activity between the N370S and wildtype forms of the protein.
NCGC Assay Protocol Summary: This is a fluorogenic enzyme assay with 4-methylumbelliferyl-beta-D-glucopyranoside as the substrate and purified wildtype glucocerebrosidase as the enzyme preparation. Upon the hydrolysis of this fluorogenic substrate, the resulting product, […] which can be detected by a standard fluorescence plate reader. Data were normalized to the controls for basal activity (without enzyme) and 100% activity (with enzyme). The AC50 values were determined from concentration-response data modeled with the standard Hill equation. Assay buffer: 50 mM citric acid (titrated with potassium phosphate to pH 5.0), 100 mM potassium chloride, 10 mM sodium chloride, 1 mM magnesium chloride, 0.01% Tween-20. 1536-well assay protocol: (1) Add 2 ul/well of glucocerebrosidase enzyme solution (5 nM final) (2) Add 23 nL compounds in DMSO solution. The final titration was 0.5 nM to 58 uM. (3) Add 2 ul of substrate (1 mM final) (4) Incubate at 37C for 40 min. (5) Add 2 ul stop solution (1M NaOH and 1M Glycine mixture, pH 10) (6) Detect the assay plate in a ViewLux plate reader (PerkinElmer) with Ex=365 nm and Em=440nm. Keywords: Glucocerebrosidase, beta-glucosidase, Gaucher Disease, pharmacological chaperone, chaperone therapy, high throughput screening, glucocerebrosidase inhibitor, MLSMR, MLSCN, NIH Roadmap, qHTS and NCGC
With O=S(=O)(c1ccc(Cl)cc1)N1CCN(c2nc(-c3cccc(Br)c3)nc3ccccc23)CC1 the Potency was “inactive”. With Cc1cc(C)cc(N(CC(=O)NC2CCCCCC2)S(=O)(=O)c2c(C)[nH]c(=O)[nH]c2=O)c1 the Potency was 0.398 µM (active). For O=S(=O)(c1ccc(F)cc1)N1CCN(c2nc(-c3cccc(Br)c3)nc3ccccc23)CC1, the Potency was “inactive”. O=S(=O)(c1ccc2c(c1)OCCO2)N1CCN(c2nc(-c3ccccc3)nc3ccccc23)CC1 was tested, and the Potency was 12.6 µM (active). With COc1cccc(S(=O)(=O)N2CCN(c3nc(-c4cccs4)nc4ccccc34)CC2)c1 the Potency was 10 µM (active). With O=S(=O)(c1ccc(Cl)cc1)N1CCN(c2nc(-c3ccc(F)cc3)nc3cc(Cl)ccc23)CC1 the Potency was “inactive”. In the case of c1csc(-c2nc(NCC3CCCO3)c3ccccc3n2)c1 (centres undefined), the Potency is reported as 15.8 µM (active). CC(C)(C)C(=O)OCCNc1nc(-c2ccccc2)nc2ccccc12 was tested, and the Potency was 0.708 µM (active). In the case of Cc1ccc(-c2nc(N3CCN(S(=O)(=O)c4ccc(F)cc4)CC3)c3ccc(Cl)cc3n2)cc1, the Potency is reported as “inactive”. In the case of O=S(=O)(c1ccc(F)cc1)N1CCN(c2nc(-c3ccc(F)cc3)nc3cc(Cl)ccc23)CC1, the Potency is reported as “inactive”. In the case of Cc1ccc(S(=O)(=O)N2CCN(c3nc(-c4ccc(F)cc4)nc4cc(Cl)ccc34)CC2)cc1, the Potency is reported as “inactive”. O=S(=O)(Cc1ccccc1)N1CCN(c2nc(-c3cccs3)nc3ccccc23)CC1 was tested, and the Potency was 10 µM (active). In the case of O=S(=O)(c1ccc(Cl)cc1)N1CCN(c2nc(-c3cccs3)nc3ccccc23)CC1, the Potency is reported as 2.51 µM (active) and 6.31 µM (active). With Cc1ccc(S(=O)(=O)N2CCN(c3nc(-c4cccs4)nc4ccccc34)CC2)cc1 the Potency was 2 µM (active) and 10 µM (active). O=S(=O)(c1ccc(F)cc1)N1CCN(c2nc(-c3cccs3)nc3cc(Cl)ccc23)CC1 was tested, and the Potency was “inactive”. With Cc1ccc(Cl)cc1NC(=O)c1ccccc1OCC(=O)Nc1ccc(Cl)cc1 the Potency was “inactive”. For O=S(=O)(c1ccc(F)cc1)N1CCN(c2nc(-c3ccccc3)nc3cc(Cl)ccc23)CC1, the Potency was “inactive”. With O=S(=O)(c1cccc(C(F)(F)F)c1)N1CCN(c2nc(-c3cccs3)nc3cc(Cl)ccc23)CC1 the Potency was “inactive”. O=S(=O)(c1ccc2ccccc2c1)N1CCN(c2nc(-c3cccs3)nc3ccccc23)CC1 was tested, and the Potency was 8.91 µM (active). With O=S(=O)(c1ccccc1C(F)(F)F)N1CCN(c2nc(-c3cccs3)nc3ccccc23)CC1 the Potency was 4.47 µM (active). For COc1ccc(-c2nc(N3CCN(S(=O)(=O)c4ccc(F)cc4)CC3)c3ccccc3n2)cc1, the Potency was “inactive”. In the case of S=C(NCCCc1cnc[nH]1)NCCCN(Cc1ccc(Cl)c(Cl)c1)c1ccc(Br)cn1, the Potency is reported as 0.708 µM (active). For COc1ccc(S(=O)(=O)N2CCN(c3nc(-c4cccs4)nc4ccccc34)CC2)cc1, the Potency was 14.1 µM (active). In the case of O=S(=O)(c1ccc(Cl)cc1)N1CCN(c2nc(Nc3cc(Cl)ccc3O)nc3ccccc23)CC1, the Potency is reported as 1.26 µM (active). With O=S(=O)(c1ccc2c(c1)OCCO2)N1CCN(c2nc(-c3cccs3)nc3ccccc23)CC1 the Potency was 2.51 µM (active). For O=S(=O)(c1ccccc1Cl)N1CCN(c2nc(-c3cccs3)nc3ccccc23)CC1, the Potency was 2.82 µM (active). In the case of CC(C)C(C)NC(=O)CSc1nc2scc(-c3ccco3)c2c(=O)n1-c1ccccc1 (centres undefined), the Potency is reported as “inactive”. O=S(=O)(c1cccs1)N1CCN(c2nc(-c3cccs3)nc3ccccc23)CC1 was tested, and the Potency was 8.91 µM (active). For O=S(=O)(c1ccccc1)N1CCN(c2nc(-c3ccc(F)cc3)nc3cc(Cl)ccc23)CC1, the Potency was “inactive”. For OCCNc1nc(-c2cccs2)nc2ccccc12, the Potency was 17.8 µM (active). NS(=O)(=O)c1ccc(S(=O)(=O)N2CCN(c3nc(-c4cccs4)nc4ccccc34)CC2)cc1 was tested, and the Potency was 15.8 µM (active). In the case of O=C(c1ccc2c(c1)OCCO2)N1CCN(c2nc(-c3cccs3)nc3ccccc23)CC1, the Potency is reported as 31.6 µM (active). O=S(=O)(c1cccc2ccccc12)N1CCN(c2nc(-c3cccs3)nc3ccccc23)CC1 was tested, and the Potency was 14.1 µM (active). For O=S(=O)(c1ccc(Cl)cc1)N1CCN(c2nc(-c3ccc(Cl)cc3)nc3ccccc23)CC1, the Potency was “inactive”.

From PubChem BioAssay AID2595 (National Center for Advancing Translational Sciences (NCATS), 2010)
